Source: PubChem BioAssay
Rows were chosen to be rich in hits. Some 3.6% of all compounds tested hit in one or more screens of this group.
Pf apPOL block = Pf-apPOL inhibitors, biochemical, fluorescence. Plasmodium falciparum apicoplast DNA polymerase (apPOL). Recombinant Pf-apPOL, molecular beacon fluorescence, 1.5 h. inhibition, % at 10 µM. 210,000 compounds, 0.25% hits. AID 1794808, 2022
mHTT-CaM PPI inh = mutant huntingtin-calmodulin interaction inhibitors – biochemical, AlphaScreen, primary screen. AlphaScreen His-mHTT/GST-CaM binding, luminescence. 190,000 compounds, 3.6% hits. AID 1671202, 2021. P42858. inhibition, % at 15 µM;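 further: 0% = both proteins with DMSO and 100% = one protein alone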
An asterisk follows results filed as active; x = no result given; ! = not confirmed by another sample. No stated cut-off is given here; in the data, active means inhibition above about 50%; inactive means the rest.

SMILES	Pf apPOL block	mHTT-CaM PPI inh
Cc1sc2ccn(C)c(=O)c2c1C(=O)N1CCN(c2cccc(Cl)c2)CC1	-1.0	96.0*
Cc1ccc(CN2CCc3nc(Nc4ccc5c(c4)OCO5)ncc3C2)cc1	-3.7	11.0
Cc1ccc(NC(=O)c2cccnc2N2CCOCC2)cc1	-1.7	1.3
CC(=O)N1CCN(CC(=O)N2N=C(c3ccccc3)CC2c2ccc(C)cc2)CC1 (centres undefined)	-4.7	63.5*
O=C(c1cc2ccccc2[nH]1)N1CCCN(c2cc(-c3ccc4c(c3)OCO4)[nH]n2)CC1	-7.1	56.1*
CN1CCC(C#CC(O)(c2ccccc2)c2ccccc2)CC1	-3.6	-5.2
CC(C)CCNC(=O)CSC1=Nc2ccccc2C2=NCC(=O)N12	-2.3	9.0
O=C(COc1ccc(Cl)cc1)Nc1nnc(Cc2cccs2)o1	-64.5	78.4*
CCCNc1cc(N2CCCC(CCC(=O)N3CCN(c4ccccc4)CC3)C2)ncn1 (centres undefined)	-7.2	3.2
COc1ccc(NC(=O)CSc2cccc3cccnc23)c([N+](=O)[O-])c1	-12.7	28.0
c1ccc(-c2cnc(-c3cccc4ccccc34)o2)cc1	x	-27.0
Cc1nn(-c2nc3ccccc3s2)c2c1C(c1c(F)cccc1Cl)CC(=O)N2 (centres undefined)	-0.9	-5.3
CCn1c(=O)c(-c2ccc(C(=O)Nc3ccc(C)c(Cl)c3)cc2)nc2cccnc21	2.7	-2.7
CCNC(=O)C1Cc2ccc(OC)cc2N2CCN(Cc3ccc(F)cc3)CC12 (centres undefined)	-5.2	41.5
CCOc1ccccc1NC(=O)c1c(NC(=O)CN2CCOCC2)sc2c1CCC2	0.3	-3.6
CC(=O)Nc1ccc(S(=O)(=O)Nc2ccc3c(c2)oc2ccccc23)cc1	-6.3	44.8
COc1ccc(-c2nc3ccccn3c2NC(=O)C2CCCCC2)cc1OC	-5.1	59.4*
Cc1cc(NC(=O)c2ccccc2C)ccc1I	-3.6	-10.0
CCOC(=O)C1C(=O)C=C(c2ccco2)CC1c1ccc(CC)cc1 (centres undefined)	-3.2	5.7
CCOc1ccc(/C=C(\C#N)c2nc3ccccc3s2)cc1OC	-1.7	-12.0
O=C(NC1CC1)c1cn2c(n1)CCCC2	-3.3	-5.7
COc1cccc(CNS(=O)(=O)c2ccc3[nH]c(=O)sc3c2)c1	3.5	5.0
Cn1c(=O)n(Cc2ccccc2)c(=O)c2c1nc(Br)n2Cc1ccccc1	-11.9	-5.0
Cc1nc(N2CCN(C(=O)C(C)C)CC2)c2c3c(sc2n1)CCCC3	-4.3	7.2
Cc1ccccc1Cn1ccc(NC(=O)C2CC(c3cccc(Br)c3)=NO2)n1 (centres undefined)	4.6	-1.7
SMILES	Pf apPOL block	mHTT-CaM PPI inh
c1ccc(OCCOc2ccc(-c3cc(C4CCNCC4)[nH]n3)cc2)cc1	7.9	62.0*
O=C1N=C(N2CCOCC2)S/C1=C\c1ccccc1	1.6	4.0
COc1ccccc1NC(=O)C(=O)NCCc1ccc(Cl)cc1	-6.7	-6.0
O=S(=O)(c1ccc(-c2csc(=Nc3ccc(F)cc3)n2CCCO)cc1)N1CCOCC1	-2.0	47.0
O=C(NC(Nc1ccc(Cl)cc1)C(Cl)(Cl)Cl)c1cccc([N+](=O)[O-])c1 (centres undefined)	-2.4	99.0*
Cc1ccccc1C1CC(c2ccc(Br)cc2)Nc2nc(N)nn21 (centres undefined)	0.1	71.3*
Cc1ccc(NC2=C(NCCO)C(=O)c3ccccc3C2=O)cc1	0.1	67.1*
Cc1ccc(-n2nc3c(c2NC(=O)COc2ccc(Cl)cc2)CS(=O)(=O)C3)cc1	-2.7	-3.0
Cc1ccccc1Cc1c(C)nc2c(C(=O)NC3CC3)cnn2c1C	-14.9	26.0
Nc1ncc2c(n1)CC(c1cccs1)CC2=O (centres undefined)	0.7	3.7
CCN(CC)c1nc(C)nc2sc(C(=O)Nc3cc(OC)c(OC)c(OC)c3)c(C)c12	-3.7	51.0*
Cc1cccc(N2C(=O)c3cccnc3C2CC(=O)NC2CC2)c1 (centres undefined)	-1.5	-7.9
Cc1ccc(C2=C/C(=C\C=C\c3ccccc3)C(=O)O2)cc1	61.9*	25.0
N#Cc1c(SCc2ccccc2F)nsc1SCc1ccccc1F	x	-66.5
Cc1ccc(CCS(=O)(=O)c2ccc(C(C)C)cc2)c[n+]1C	-2.1	-1.0
CC(C)N(Cc1ccccc1)c1ncnc(N)c1[N+](=O)[O-]	0.4	8.0
N#CC1=C(N)OC2=C(C(=O)CC(c3ccccc3)C2)C1C1CCCCC1 (centres undefined)	50.6*!	59.6*!
CCn1c(C2CCN(C(=O)c3ccco3)C2)nc2cccnc21 (centres undefined)	-1.9	1.4
COc1cc(OC)c2ccc(=O)oc2c1C(CC(=O)N1CCN(c2ccccc2)CC1)c1ccc2c(c1)OCO2 (centres undefined)	-4.5	69.7*
Cc1cccc(-n2nc3c(c2NC(=O)CCc2ccccc2)CS(=O)(=O)C3)c1C	-2.0	0.0
COc1ccc(C(=O)COc2ccc3c(c2)OC(=CC2=Cc4ccccc4OC2)C3=O)cc1OC	-6.1	57.6*
Clc1ccc2c(c1)SS(Cl)=N2 (centres undefined)	x	55.2*
CCOc1ccc(NC(=O)C(C)Oc2ccccc2C(=O)Nc2ccc(OC)cc2)cc1 (centres undefined)	-4.7	-3.1
COc1cccc(NC(=O)C2CC(=O)N(c3ccc(C)cc3)C2)c1 (centres undefined)	-0.2	-5.0
CN1CCN(Cc2c(O)ccc3c2OC(=Cc2c[nH]c4ccccc24)C3=O)CC1	-9.5	-0.9
SMILES	Pf apPOL block	mHTT-CaM PPI inh
CN(Cc1ccccc1)c1cc2c(c3c1ccn3C)C1CCC2O1 (centres undefined)	-3.5	71.8*
CN(C)c1ccc(/C=C/c2cc(/C=C/c3ccc(N(C)C)cc3)[n+]3nn(C)nc3n2)cc1	-0.2	100.0*
CC(=O)CC1c2cc(F)ccc2C=C(c2ccsc2)N1c1ccc(C#Cc2cncn2C)cc1 (centres undefined)	0.0	74.8*
CC(NC(=O)c1c(F)cccc1F)c1nc2ccccc2[nH]1 (centres undefined)	-6.3	3.0
COc1cccc(C(=O)N2CCN(c3nc(CN4CCCCC4)cs3)CC2)c1	2.2	4.4
O=C1Nc2ccccc2S/C1=C\C(=O)N1CCN(c2ccc(F)cc2)CC1	-24.0	26.0
COc1cc(/C=C2\C(=O)ON=C2C)ccc1OCc1ccc(F)cc1	-1.8	99.0*
O=S(=O)(c1ccccc1)n1c(CO)cc2ccccc21	3.4	x
O=C(Nc1ccc(O)c(-c2nc3ccccc3s2)c1)c1ccc([N+](=O)[O-])cc1	-0.2	-1.1
CC(=O)N1CCN(c2nc3c(s2)CC(C(=O)NCCN2CCOCC2)CC3)CC1 (centres undefined)	-3.4	8.5
CC(CCC(=O)N=Nc1c(O)[nH]c2ccc(Cl)cc12)C1CCC2C3C(O)CC4CC(O)CCC4(C)C3CCC12C (centres undefined)	0.9	43.2
COc1ccc2c(c1)CN(c1ccccc1I)CO2	-0.7	44.0
CC1CC(=O)N(c2ccc(N3CCN(c4cccc(Cl)c4)CC3)c([N+](=O)[O-])c2)C1=O (centres undefined)	-14.1	46.0
Cc1ccc2c(c1)NC1(CCN(C(=O)c3cccc(F)c3)CC1)c1cccn1-2	0.8	61.9*
O=C(NCc1ccccc1)N1CCC2(CC1)Nc1cc(F)ccc1-n1cccc12	-1.7	50.7*
COc1ccccc1/C=C1/N=C(c2cc(Br)ccc2OC)OC1=O	-3.8	38.0
COc1ccccc1C1=NN(C(=O)CN2CCOCC2)C(c2ccc(C)cc2)C1 (centres undefined)	-2.2	38.3
CCCC1C(C#N)=C(N)SC(N)=C1C#N	-5.8	3.8
CCOc1ccccc1/C=C1\C(=O)Nc2ccc(Cl)cc21	5.6	64.0*
